This is a sample that favours compounds with a hit; in the whole collection about 3.3% have one here.
HTT ATP protect: qHTS Multiplex Assay to Identify Dual Action Probes in a Cell Model of Huntington: Cytoprotection (ATP) | hit rate 0.14% among 230,000 | PC12 HTT-Q103 induced, cytoprotection, ATP luminescence, 40 h | Potency, µM (top dose mostly 56.4 µM), for inactives: cytoprotection (ATP increase), usual class: activators; further: potency means the concentration at half of the fitted maximal effect; % of control where 0% means no effect; nearly all actives have a fitted effect of over 45% in size
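PC12 cells stably carrying ecdysone-inducible Htt exon 1 (Q103)–GFP were induced with 100 nM tebufenozide (final) alongside library compounds in a dose series. Cytoprotection was scored as retained ATP by ATPlite luminescence.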
IMPase inh: qHTS Assay for Identifying the Cell-Membrane Permeable IMPase Inhibitors | Inositol monophosphatase 1 (Rattus norvegicus), P97697 | inhibition (IP1 accumulation), % at 46.1 µM | 120,000 tested, under 10 active | CHO-M1 cells, IP1 accumulation, HTRF TR-FRET ratio; active means well fitted curve in the direction sought with a large enough effect in the signal ratio, not every such curve was filed as active; inconclusive means small, poorly fitted or top-dose-only effect, or a change in a side signal; inactive means no such curve, though single readings can be large or run the other way; the % refers to the signal ratio;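 further: cells stimulated with carbachol in lithium chloride buffer; plate controls were DMSO basal wells for no effect and reference inhibitor wells for full effect; higher means more IMPase inhibition seen as more IP1 and lower FRET ratio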
Target sequence (P97697 whole entry, looked up): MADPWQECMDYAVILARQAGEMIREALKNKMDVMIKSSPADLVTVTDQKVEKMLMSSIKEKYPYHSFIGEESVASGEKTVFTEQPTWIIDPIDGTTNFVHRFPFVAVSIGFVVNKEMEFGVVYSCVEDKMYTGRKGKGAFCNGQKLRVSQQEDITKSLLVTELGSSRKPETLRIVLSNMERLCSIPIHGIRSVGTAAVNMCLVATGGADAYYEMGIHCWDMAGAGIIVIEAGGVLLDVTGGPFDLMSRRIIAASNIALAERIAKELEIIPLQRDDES
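Cellular IMPase inhibition is scored as a rise in cytosolic IP1, detected by competitive TR-FRET between d2-labelled IP1 and a europium anti-IP1 antibody. M1-expressing CHO cells were stimulated with carbachol for 30 min at 37C, with lithium (50 mM LiCl) present in the buffer.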
12-hLO inh: qHTS Assay for Inhibitors of 12-hLO (12-human lipoxygenase) | Polyunsaturated fatty acid lipoxygenase ALOX12 (Homo sapiens), P18054 | Potency, µM (titrated, usually from 57.1 µM), for the others: top-dose activity change, negative = inhibition, usual class: inhibitors | hit rate 0.12% among 150,000 | purified 12-hLO, xylenol orange hydroperoxide absorbance | AID 1452, 2008; further: potency means the concentration at half of the fitted maximal effect; on the % scale 0 is the no-effect control and ±100 the full control effect; nearly all actives have a fitted effect of over 55% in size
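Xylenol orange chromogenic assay: hydroperoxide from 12hLO oxidises Fe(II), giving red-shifted Fe(III)-XO absorbance. Conditions: 150 nM enzyme, 40 uM arachidonic acid, 25 mM Hepes pH 7.0, 0.01% Triton X-100, 30 min, room temperature.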
HttQ103 aggreg: qHTS Multiplex Assay to Identify Dual Action Probes in a Cell Model of Huntington: Aggregate Formation (GFP); AID 1688, 2009; PC12 HttQ103-GFP aggregates, Acumen cytometry, 40 h; Potency, µM (top dose mostly 46.1 µM), for inactives: top-dose activity change, negative = inhibition, usual class: inhibitors; hit rate 1.1% among 220,000; further: potency means the concentration at half of the fitted maximal effect; on the % scale 0 is the no-effect control and ±100 the full control effect; nearly all actives have a fitted effect of over 60% in size
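PC12/HTTQ103-GFP, ecdysone-inducible; teb 100 nM; cpd qHTS titration; GFP aggregates read on laser cytometer, Ex 488/Em 500-530 nm.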
NPSR antag: qHTS Assay for Antagonists of the Neuropeptide S Receptor: cAMP Signal Transduction; CHO-NPSR cells, cAMP TR-FRET, antagonist mode; Potency, µM (titrated, usually from 38.3 µM), for the others: at the top dose activity change, negative = inhibition, hits mostly inhibitors; hit rate 1% among 220,000; AID 1461, 2008; Q6W5P4; further: potency means the concentration at half of the fitted maximal effect; on the % scale 0 is the no-effect control and ±100 the full control effect; nearly all actives have a fitted effect of over 50% in size
Target sequence (Q6W5P4 whole entry, looked up): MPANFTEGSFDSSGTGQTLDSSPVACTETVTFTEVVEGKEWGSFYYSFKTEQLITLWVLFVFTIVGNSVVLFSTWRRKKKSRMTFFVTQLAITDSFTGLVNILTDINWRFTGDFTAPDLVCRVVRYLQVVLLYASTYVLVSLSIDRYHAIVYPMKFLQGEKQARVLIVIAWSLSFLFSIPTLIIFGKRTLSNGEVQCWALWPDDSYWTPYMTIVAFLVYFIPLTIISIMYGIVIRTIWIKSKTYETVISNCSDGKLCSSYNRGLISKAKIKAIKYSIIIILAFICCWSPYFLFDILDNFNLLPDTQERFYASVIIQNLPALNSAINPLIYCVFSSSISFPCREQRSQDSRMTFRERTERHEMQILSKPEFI
PNC assembly inh: High Content Assay for Compounds that inhibit the Assembly of the Perinucleolar Compartment; hit rate 3.1% among 140,000; AID 2417, 2010; PC3M PTB-GFP, PNC prevalence imaging, 16 h; hits give low values; activity change (PNC), negative = inhibition, % at 10 µM;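 active means readout at or below -70, meaning at least 70% loss of cells showing the perinucleolar compartment, a nuclear body marking cancer cells; inconclusive means readout between -30 and a set limit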;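 further: plate controls were DMSO wells for no effect and camptothecin positive control wells for full effect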
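Read-out is percentage of cells bearing a perinucleolar compartment, from automated 20x imaging of fixed, Hoechst-stained PC3M PTB-GFP cells. Cells were seeded 4 h, then exposed 16 h to compound (23 nl of library stock) in duplicate plates.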
An asterisk follows results filed as active; ? = inconclusive; / = no result shown; [ ] = dose if it differs, or a comment. Unless noted, the call rests on the fitted dose curve; in most records, active means well fitted curve in the direction sought with a large enough effect; inconclusive means small, poorly fitted or top-dose-only effect, or another doubt; inactive means no such curve, though single readings can be large; an effect the other way counts as inactive or inconclusive.

SMILES | HTT ATP protect | IMPase inh | 12-hLO inh | HttQ103 aggreg | NPSR antag | PNC assembly inh
Cc1ccccc1Oc1ccc(NC(=O)C2CC=CCC2C(=O)O)cc1 (stereo not drawn) | / | / | 3% | -10% | -5% | -83*
COc1nn(CC(=O)N2N=C(C(F)F)CC2(O)C(F)F)cc1[N+](=O)[O-] (stereo not drawn) | 17%[10 µM] | 0 | 0% | -2% | 0% | -90*
Cc1ccc2c(c1)CCCN2C(=O)c1ccco1 | -17% | -4 | -7% | 2.5µM* | -7%[46.1 µM] | ?
Nc1ncnc2c1ncn2[C@@H]1CCCO1 | 5%[1.9 µM] | -2 | -2% | / | / | /
CC(=O)O[C@@H]1[C@H]([N+]2(C)CCCCC2)C[C@@H]2[C@@H]3CC[C@@H]4C[C@@H](OC(C)=O)[C@H]([N+]5(C)CCCCC5)C[C@@]4(C)[C@H]3CC[C@]21C | 0%[1.9 µM] | 13 | 5% | / | / | /
C/C(Cl)=C/Cn1c(N2CCCC2)nc2c1c(=O)n(C)c(=O)n2C | -9% | -3 | -3% | -16% | -6%[46.1 µM] | -11
O=C(c1nc2ccccn2c1CNCCn1ccc2ccccc21)N1CCOCC1 | -8%[10 µM] | / | / | -2%[9.22 µM] | -5% | /
Cc1cc(NCc2ccco2)n2ncnc2n1 | 23%[10 µM] | 5 | 2% | 3% | 11% | -119*
CCOc1ccc(NC(=O)COc2ccc(C(=O)NCCc3ccccc3)cc2)cc1 | 18%[10 µM] | -7 | -2% | -1% | 2%[46.1 µM] | -105*
Cc1ccc(S(=O)(=O)Nc2cccc3cccnc23)cc1 | -42% | -1 | 9% | 13µM* | ? | ?
CC1=C/C(=C\c2ccc3c(c2)OCO3)C(=O)S1 | -1% | -1 | ? | 27% | -13%[46.1 µM] | -85*
Cc1cc2nc(-c3ccc(SCC(=O)N4CCN(C(=O)c5ccco5)CC4)nc3)[nH]c2cc1C | -85%[10 µM] | -10 | 15% | -26% | ? | -28
O=C(Cn1cc(S(=O)(=O)Cc2ccccc2)c2ccccc21)Nc1ccccc1 | 13%[10 µM] | / | -4% | -15% | -4% | -82*
N#Cc1c(-c2ccc(C(F)(F)F)cc2)cc(-c2ccccc2)[nH]c1=S | 11%[10 µM] | / | -3% | -22% | 3% | -99*
COCC(=O)N1CCC2(CC1)CCN(c1ccncc1)CC2 | ? | / | 2% | / | / | /
CN1CCN(C(=O)c2ccc(CS(=O)(=O)c3c(Cl)cccc3Cl)o2)CC1 | 9%[10 µM] | -11 | 7% | 9% | 7%[46.1 µM] | -3
CC(=O)NC1=NN(C(C)=O)C(c2cccs2)S1 (stereo not drawn) | 3%[10 µM] | 2 | 5% | 2% | 6%[46.1 µM] | -100*
CCn1c(CNc2ccc(C(=O)O)cc2)nc2ccccc21 | -17% | -5 | -7% | -10% | -10%[46.1 µM] | -109*
COc1ccc(/C(O)=C2\C(=O)C(=O)N(c3cc(C)on3)C2c2cccc(OC)c2OC)cc1C (stereo not drawn) | -35% | -27 | -1% | 18% | 17%[46.1 µM] | -22
O=S(NCc1ccco1)C12CC3CC(CC(C3)C1)C2 (stereo not drawn) | 15%[10 µM] | -13 | -7% | 1% | 0%[46.1 µM] | -100*
CCOC(=O)c1c(CN(CC)CC)oc2cc(Br)c(O)cc12 | -11% | 16 | -4% | 4% | -4%[46.1 µM] | 24
Cc1cc(Nc2ccc(C(=O)O)c(O)c2)n2ncnc2n1 | / | -9 | / | / | / | /
COc1ccc(C(=O)NCc2cn3c(C)csc3n2)cc1OC | -9%[10 µM] | 1 | 5% | 2% | -11%[46.1 µM] | -100*
CCOc1ccccc1NC(=O)CSc1nnnn1Cc1ccccc1 | -13% | -4 | -10% | -22% | -29%[46.1 µM] | -82*
CCc1ccc(/C=N\NC(=O)c2ccc(Br)o2)s1 | / | / | 14% | -2% | -2% | -3
SMILES | HTT ATP protect | IMPase inh | 12-hLO inh | HttQ103 aggreg | NPSR antag | PNC assembly inh
NC(=O)C1CCN(C2=C(Cl)C(=O)c3ccccc3C2=O)CC1 | 5% | 29 | 5% | 5% | 10µM* | -23
CC(C)(C)Nc1oc(-c2ccccc2)nc1-c1ccccc1F | 8% | / | 4% | / | / | /
O=[N+]([O-])c1ccc(O)c(C=Nc2ccc3nc(-c4ccccc4)[nH]c3c2)c1 | 0%[10 µM] | / | -7% | 11% | -20% | 35
Cc1ccc(S(=O)(=O)Nc2ccc(Br)cc2/C=N/n2cnnc2)cc1 | -26% | -18 | ? | 2.2µM* | -26%[46.1 µM] | 45
COC(=O)c1cccc(C23CC4(C2)[C@H](CN(CC2CCCCC2)[C@@H]4c2ccccc2)C3c2ccc(C(F)(F)F)cc2)c1 (stereo partly drawn) | -15% | / | -6% | / | / | /
CN1C(=O)c2ccc(C(=O)NCc3ccccc3)cc2C1=O | 19%[10 µM] | 1[1.84 µM] | 4% | 4% | -2%[46.1 µM] | -92*
COc1cc(C)cc(OC)c1/C=C\C(=O)O | -8%[10 µM] | / | -7%[11.4 µM] | / | / | /
CC(C)CNC(=O)c1ccc(NC(=O)c2ccccc2[N+](=O)[O-])cc1 | / | / | -1% | -18% | 10% | -84*
Cc1ccc(/C=N/n2c(-c3ccco3)n[nH]c2=S)s1 | 3%[10 µM] | -1 | 0% | 6% | 0% | -113*
NC(=O)NC(=O)[C@H]1CCCC[C@@H]1C(=O)O | -15%[10 µM] | / | -3%[11.4 µM] | / | / | /
COC(=O)C1=C(C(=O)OC)SC(=C2C(=S)C(C)(C)N(C(=O)C3CC3)c3ccccc32)S1 | 18% | 3 | -15% | 22% | 13µM* | -4
Fc1ccccc1CSc1nnc(-c2cnccn2)n1Cc1ccco1 | -2% | 2 | -4% | 9% | -16%[46.1 µM] | -100*
O=C(O)c1c(Cl)c(Cl)c(Cl)c(Cl)c1-c1c2cc(I)c(=O)c(I)c-2oc2c(I)c(O)c(I)cc12 | -235% | / | ? | -10% | / | /
Cc1ccc(-c2nn3c(-c4ccccc4C)nnc3c3ccccc23)cc1 | / | 4 | / | / | / | /
CC(C)(C)NCC(O)COc1ccc(NC(=O)NC2CCCCC2)cc1 (stereo not drawn) | -35% | / | / | -6% | / | /
Cc1noc(C)c1NC(=O)NC(c1ccccc1)c1ccccc1 | 0%[10 µM] | / | / | 12%[9.22 µM] | -19% | /
COc1ccc(Nc2ccnc(Nc3ccc(OC)cc3)n2)cc1 | 11%[0.074 µM] | / | -2% | -26% | 11% | -93*
C=CCn1c(SCC(=O)N2CCN(c3ccc(F)cc3)CC2)nnc1-c1cccs1 | -2% | -22 | 2% | 9% | -27%[46.1 µM] | -96*
CS(=O)(=O)N(CC(=O)NCCc1ccccc1)c1cc(C(F)(F)F)ccc1Cl | / | -5 | / | / | / | /
NC(=O)NOCc1ccc(Cl)cc1Cl | -27% | / | / | 3% | 22% | /
CCC1CCCCN1S(=O)(=O)c1ccc(C(=O)Nc2nnc(-c3ccccc3Cl)o2)cc1 (stereo not drawn) | 29%[10 µM] | -8 | 4% | 7.9µM* | 13%[46.1 µM] | 13
C/C(=N\Nc1ncc(Cl)cc1Cl)c1ccccn1 | -155% | / | / | ? | 1.3µM* | /

Screens (PubChem BioAssay)
